This passage reports binding signal results from article PMC12864922, “TDP-43 directly inhibits mRNA accumulation in neurites through modulation of mRNA stability”.

Over roughly 9,900 sequences, “r (bound/input frequency ratio)” has its median near 0.7; the highest 2% begin near 6.5. The sample holds the highest values, similar sequences and a random draw of the others, so the mix is not that of the screen.

The chains are these.
B1: ENSMUSG00000042529.155|Kcnj12|40:44 (ssRNA)
RNA: GGGAGUUCUACAGUCCGACGAUCGCUUCGAUAUCCGCAUGCUAAGAGUGGGUGCUUCUUAGAAAAGGACACUCAGGAAAUUACAUACGGGUCUGGGUCCCACAUCCCCAGGAAGUGGGUCAGCCCCACGUCCCCCGCUGGACUCACAGCUUGAGUUGUGCCUUAGAGACUCUGGUUGUCUGGCUUCCGUCAUUUCUGGUUUUCUCAGACUUGUUUAAUCUUUCCCUACUGCCCUAAGUCCACUCAUGAAGCUCCCCAGGCCCUUCUGAGAUUGCAGAGGCUGCUUGCUCAUAGCCAUGACCCUCUCUUGCGGUCGCACUAGUGUGGAAUUCUCGGGUGUCAAGG
B2: ENSMUSG00000031028.502|Tub (ssRNA)
RNA: GGGAGUUCUACAGUCCGACGAUCGCUUCGAUAUCCGCAUGCUACAAGUAAGGUGUGUGCCUCUGGGAAGACAGGAGUCGGAAGCCAAGGUGUGUGGCAACAGUCUGGAAGAGAGCUUUUGGUAAUCAUACCGUCUUCAGUGACAAGGCAACAAUGCUGUAAAGUGGGUUUGUUUGGUUUUGUUUUUUCUUUCUCUUUUAUGGAAAUGGCAGGUCUAUUUGCCUCAAACGUUAUGUAGAAGUAGUUCUAAGUUUAACAAGCAAUAGAGAUGACUGCUUAGCUAGGAUCUGCAGGGAGCUCUGCUCUCUUGCGGUCGCACUAGUGUGGAAUUCUCGGGUGUCAAGG
B3: ENSMUSG00000042529.125|Kcnj12|220:224 (ssRNA)
RNA: GGGAGUUCUACAGUCCGACGAUCGCUUCGAUAUCCGCAUGCUAGUGGGGCCCACUAGGGUGAAUCUGGCUUGCUCUUCUGUUUGAUGUUGUUGUACCUCAGCUGCCUCAGGGCUGGGUUUAGACACCCCUUCCCCCACCCCCACUCCGUACUCCCUGUUGUGCUUCCCUUCCUAUUUAGUCCCAGGUCUCCACCCCUUGCAGCGAGGGGGCAUAGGAAACACCAGAGUGGGUGCUUCUUAGAAAAGGACACUCAGGAAAUUACAUACGGGUCUGGGUCCCACAUCCCCAGGAAGUGGGUCAGCCUCUUGCGGUCGCACUAGUGUGGAAUUCUCGGGUGUCAAGG
B4: ENSMUSG00000031028.204|Tub|197:201;203:208 (ssRNA)
RNA: GGGAGUUCUACAGUCCGACGAUCGCUUCGAUAUCCGCAUGCUACUCUUCCCAGUUCCAGAGAUGAAACCCCUCCGAGUUAAUGUAUAAGGUUGGAAACCUUUCAGUAGGGAAUCAGGCAGUUCCCUGUUGAAAGUUGUCUGAGUUUUUGCACACCAUUCUGAUCUGAUGUGGCCUGUGCCUGGCUCCUCUAUGAGGACUUCGAGCUGUGCACAGACCUUAGCAGGACCACUGCACACUUACACACACACACACAGGCAGCCCAAGGGUUCUGGGGCUGGGCUUGGACACGCCCUCCAUUGGGACUCUUGCGGUCGCACUAGUGUGGAAUUCUCGGGUGUCAAGG
B5: ENSMUSG00000032194.8|Kank2 (ssRNA)
RNA: GGGAGUUCUACAGUCCGACGAUCGCUUCGAUAUCCGCAUGCUAGCCGAGGAGUGAAUACAGGGAGGAGCCAGUGAGUCCCCCAGGACCCACCAGCCACAAGCCACGCAUCAAACCGUCCCUCCUCCAUCCCUCUGUCCCAUUCUGCCUCGGCAUUCCUCAGCCCCUGAACUUCCCUGAGGGAGCCCUGACAUCUACCAGGCUCAAGCUCCUGGAAGCCUUUCCCAGCACCCUGGGUUCAAAGCCAGAAAGCCAAGCUACAUUCUCCUCCCAGUUGGCACCAGUUGACAACGCCUUGGGUGUGGCUCUUGCGGUCGCACUAGUGUGGAAUUCUCGGGUGUCAAGG
B6: ENSMUSG00000031028.492|Tub|69:75;106:112 (ssRNA)
RNA: GGGAGUUCUACAGUCCGACGAUCGCUUCGAUAUCCGCAUGCUAUUUAAAUGAACAUGGGGUGGUGAUGGUGCCUUAACAAUCUUGACACUAAGGUGAAGCAAGCAAGUAAGCACACACCCUCUGGGAAGACAGGAGUCGGAAGCCAAGCACACACGCAACAGUCUGGAAGAGAGCUUUUGGUAAUCAUACCGUCUUCAGUGACAAGGCAACAAUGCUGUAAAGUGGGUUUGUUUGGUUUUGUUUUUUCUUUCUCUUUUAUGGAAAUGGCAGGUCUAUUUGCCUCAAACGUUAUGUAGAAGUAGCUCUUGCGGUCGCACUAGUGUGGAAUUCUCGGGUGUCAAGG
B7: ENSMUSG00000061578.750|Ksr2 (ssRNA)
RNA: GGGAGUUCUACAGUCCGACGAUCGCUUCGAUAUCCGCAUGCUACAAGUUUGAGUCUCCAUAUGGGCCCUUCCUGUCCUCAUGCCCUGCCUGUCUUCAUUCCACCCAUCCACCCUCCUAAGGAUUGGUCUUGUUCCGAGAGUGAUCCUGGUAACGCCAAGCCUCCCUCUGCCCCUGUGUUGGCUUCUGUGACGGACUACCACACACCAAGAGGUUUUUCACAGUGAAGAUGUAUGCUCUCACCAUCCUACAGAUGCAAAGACCAAACACAAAGUGUCUGCAUGACCUUCCCCCUCUGGAAUUUGCUCUUGCGGUCGCACUAGUGUGGAAUUCUCGGGUGUCAAGG
B8: ENSMUSG00000028439.174|Fam219a|3:22;27:34;37:46;49:58;60:64;66:82;84:101;111:118 (ssRNA)
RNA: GGGAGUUCUACAGUCCGACGAUCGCUUCGAUAUCCGCAUGCUAUGCAUACCAUACCAUACCAUACCACAACACACACCAACACACACACCCACACACACACCCACACCCACACACAUACACACACCCACACACACACACACACAUGUACCCGACACACACAUGAGCCUAUCUGUCCAGGGAACCAGAUUGGUGUCCGAGAUGAGGAAAUGGCUGUGGCCUGGGAAAUCAGUGAGAGGCCGCUUGGGAAUGAGAAUGCAGUGGACUGAAAGCACAGCCUGGCCAUCUGGAACCUGGGUUCUGGUCUCUUGCGGUCGCACUAGUGUGGAAUUCUCGGGUGUCAAGG
B9: ENSMUSG00000028439.176|Fam219a (ssRNA)
RNA: GGGAGUUCUACAGUCCGACGAUCGCUUCGAUAUCCGCAUGCUAGUAUGGUAUGCACAUGUGUGUGCAUGUGUGUGUGCCUGUGUGUGUGCGUGUGCGUGUGUGUAUGUGUGUGCGUGUGUGUGUGUGUGUGUUGUACCCGAGUGUGUGUUGAGCCUAUCUGUCCAGGGAACCAGAUUGGUGUCCGAGAUGAGGAAAUGGCUGUGGCCUGGGAAAUCAGUGAGAGGCCGCUUGGGAAUGAGAAUGCAGUGGACUGAAAGCACAGCCUGGCCAUCUGGAACCUGGGUUCUGGUCCCAGCCUCGGCCUCUUGCGGUCGCACUAGUGUGGAAUUCUCGGGUGUCAAGG
B10: ENSMUSG00000028439.172|Fam219a (ssRNA)
RNA: GGGAGUUCUACAGUCCGACGAUCGCUUCGAUAUCCGCAUGCUAUAUGGUAUGGUAUGGUAUGGUAUGGUAUGGUAUGCACAUGUGUGUGCAUGUGUGUGUGCCUGUGUGUGUGCGUGUGCGUGUGUGUAUGUGUGUGCGUGUGUGUGUGUGUGUGUUGUACCCGAGUGUGUGUUGAGCCUAUCUGUCCAGGGAACCAGAUUGGUGUCCGAGAUGAGGAAAUGGCUGUGGCCUGGGAAAUCAGUGAGAGGCCGCUUGGGAAUGAGAAUGCAGUGGACUGAAAGCACAGCCUGGCCAUCUGGAACCUCUUGCGGUCGCACUAGUGUGGAAUUCUCGGGUGUCAAGG
B11: ENSMUSG00000028439.171|Fam219a (ssRNA)
RNA: GGGAGUUCUACAGUCCGACGAUCGCUUCGAUAUCCGCAUGCUAAUAUGGUAUGGUAUGGUAUGGUAUGGUAUGGUAUGGUAUGCACAUGUGUGUGCAUGUGUGUGUGCCUGUGUGUGUGCGUGUGCGUGUGUGUAUGUGUGUGCGUGUGUGUGUGUGUGUGUUGUACCCGAGUGUGUGUUGAGCCUAUCUGUCCAGGGAACCAGAUUGGUGUCCGAGAUGAGGAAAUGGCUGUGGCCUGGGAAAUCAGUGAGAGGCCGCUUGGGAAUGAGAAUGCAGUGGACUGAAAGCACAGCCUGGCCAUCCUCUUGCGGUCGCACUAGUGUGGAAUUCUCGGGUGUCAAGG
B12: ENSMUSG00000028439.170|Fam219a (ssRNA)
RNA: GGGAGUUCUACAGUCCGACGAUCGCUUCGAUAUCCGCAUGCUAUGUAUGAUAUGGUAUGGUAUGGUAUGGUAUGGUAUGGUAUGGUAUGCACAUGUGUGUGCAUGUGUGUGUGCCUGUGUGUGUGCGUGUGCGUGUGUGUAUGUGUGUGCGUGUGUGUGUGUGUGUGUUGUACCCGAGUGUGUGUUGAGCCUAUCUGUCCAGGGAACCAGAUUGGUGUCCGAGAUGAGGAAAUGGCUGUGGCCUGGGAAAUCAGUGAGAGGCCGCUUGGGAAUGAGAAUGCAGUGGACUGAAAGCACAGCCUGCUCUUGCGGUCGCACUAGUGUGGAAUUCUCGGGUGUCAAGG
B13: ENSMUSG00000028439.175|Fam219a (ssRNA)
RNA: GGGAGUUCUACAGUCCGACGAUCGCUUCGAUAUCCGCAUGCUAGGUAUGGUAUGGUAUGCACAUGUGUGUGCAUGUGUGUGUGCCUGUGUGUGUGCGUGUGCGUGUGUGUAUGUGUGUGCGUGUGUGUGUGUGUGUGUUGUACCCGAGUGUGUGUUGAGCCUAUCUGUCCAGGGAACCAGAUUGGUGUCCGAGAUGAGGAAAUGGCUGUGGCCUGGGAAAUCAGUGAGAGGCCGCUUGGGAAUGAGAAUGCAGUGGACUGAAAGCACAGCCUGGCCAUCUGGAACCUGGGUUCUGGUCCCAGCCUCUUGCGGUCGCACUAGUGUGGAAUUCUCGGGUGUCAAGG
B14: ENSMUSG00000028439.173|Fam219a (ssRNA)
RNA: GGGAGUUCUACAGUCCGACGAUCGCUUCGAUAUCCGCAUGCUAAUGGUAUGGUAUGGUAUGGUAUGGUAUGCACAUGUGUGUGCAUGUGUGUGUGCCUGUGUGUGUGCGUGUGCGUGUGUGUAUGUGUGUGCGUGUGUGUGUGUGUGUGUUGUACCCGAGUGUGUGUUGAGCCUAUCUGUCCAGGGAACCAGAUUGGUGUCCGAGAUGAGGAAAUGGCUGUGGCCUGGGAAAUCAGUGAGAGGCCGCUUGGGAAUGAGAAUGCAGUGGACUGAAAGCACAGCCUGGCCAUCUGGAACCUGGGUCUCUUGCGGUCGCACUAGUGUGGAAUUCUCGGGUGUCAAGG
B15: ENSMUSG00000028439.174|Fam219a (ssRNA)
RNA: GGGAGUUCUACAGUCCGACGAUCGCUUCGAUAUCCGCAUGCUAUGGUAUGGUAUGGUAUGGUAUGCACAUGUGUGUGCAUGUGUGUGUGCCUGUGUGUGUGCGUGUGCGUGUGUGUAUGUGUGUGCGUGUGUGUGUGUGUGUGUUGUACCCGAGUGUGUGUUGAGCCUAUCUGUCCAGGGAACCAGAUUGGUGUCCGAGAUGAGGAAAUGGCUGUGGCCUGGGAAAUCAGUGAGAGGCCGCUUGGGAAUGAGAAUGCAGUGGACUGAAAGCACAGCCUGGCCAUCUGGAACCUGGGUUCUGGUCUCUUGCGGUCGCACUAGUGUGGAAUUCUCGGGUGUCAAGG

The target of the test is TDP-43 (Homo sapiens, UniProt Q13148 1-414). The test can be described thus: RNA Bind-n-Seq with designed 260-mer pool; 25 mM Tris-HCl, 150 mM KCl, 3 mM MgCl2, BSA (printed 500 mg/mL), 20 units/mL SUPERase IN; pH not stated; 500 nM RNA pool, 1 h, 4 C; TDP-43 5, 50, 500 nM; high values mean tight binding. The note with it: protein: recombinant; tags: SBP (GST cleaved off with PreScission; pGEX-GST-SBP). An outline of the steps: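 An in vitro-transcribed pool of 260-nt 3′ UTR oligos (500 nM) was incubated for 1 h at 4 °C with recombinant SBP-tagged TDP-43 at 5, 50 or 500 nM held on streptavidin beads. The buffer contained 25 mM Tris-HCl, 150 mM KCl, 3 mM MgCl2, BSA and SUPERase IN. Biotin-eluted bound RNA was sequenced, and binding, R, is each oligo's normalized read abundance in the bound sample over that in input.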
Sequence of TDP-43 (Q13148 whole entry): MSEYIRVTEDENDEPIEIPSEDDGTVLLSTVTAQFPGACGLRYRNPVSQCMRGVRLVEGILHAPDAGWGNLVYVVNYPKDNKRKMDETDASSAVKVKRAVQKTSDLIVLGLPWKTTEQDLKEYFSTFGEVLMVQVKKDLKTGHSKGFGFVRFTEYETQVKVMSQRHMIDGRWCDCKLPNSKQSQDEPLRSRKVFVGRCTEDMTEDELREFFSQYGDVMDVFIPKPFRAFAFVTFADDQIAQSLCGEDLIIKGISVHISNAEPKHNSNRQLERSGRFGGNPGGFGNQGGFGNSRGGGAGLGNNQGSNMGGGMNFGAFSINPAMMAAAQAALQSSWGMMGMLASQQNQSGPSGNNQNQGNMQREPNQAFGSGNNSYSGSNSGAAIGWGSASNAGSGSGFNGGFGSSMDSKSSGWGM
Turning to B1, the binding signal was 0.524 R (bound/input frequency ratio).

Take B2: the binding signal is 0.806 R (bound/input frequency ratio).

With B3, the binding signal is 0.802 R (bound/input frequency ratio).

Regarding B4, the binding signal is 1.16 R (bound/input frequency ratio).

With B5, the binding signal is 1.4 R (bound/input frequency ratio).

B6: the binding signal is 0.828 R (bound/input frequency ratio).

As for B7, the binding signal was 0.725 R (bound/input frequency ratio).

Regarding B8, the binding signal is 1.59 R (bound/input frequency ratio).

As to B9, the binding signal is 5.69 R (bound/input frequency ratio).

For B10, the binding signal is 6.41 R (bound/input frequency ratio).

With B11, the binding signal was 8.2 R (bound/input frequency ratio).

Turning to B12, the binding signal is 6.06 R (bound/input frequency ratio).

Take B13: the binding signal was 7.42 R (bound/input frequency ratio).

Take B14: the binding signal was 6.03 R (bound/input frequency ratio).

As for B15, the binding signal is 7.57 R (bound/input frequency ratio).
